Measurements as given in PubChem BioAssay (NCI).
This is part of a sample that, as a whole, favours compounds with a hit. Of some 83,000 tested, about 20% had one in any assay.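 Activity criterion: percent growth below 10, measured after cells in 96-well plates were exposed to a single compound concentration for 48 hours.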 The source made the active and inactive calls.

Key:
Experiment in all cases: NCI-60 one-dose screen, 48 h (100 = growth as untreated, 0 = no growth, -100 = all killed)
NCI-H23 lung = conditions: 10 µM unless noted
NCI-H226 lung = conditions: 10 µM unless noted
NCI-H322M lung = conditions: 10 µM unless noted
NCI-H460 lung = conditions: 10 µM unless noted
HOP-92 NSCLC = conditions: 10 µM
NCI-H522 lung = conditions: 10 µM
A549/ATCC NSCLC = conditions: 10 µM unless noted
786-0 renal = conditions: 10 µM unless noted
COLO 205 colon = conditions: 10 µM unless noted

Measured: growth

CCCC(CCC)Oc1ccc(CCCC2=C(O)c3ccccc3C(=O)C2=O)cc1
active: NCI-H322M lung -1.08% | NCI-H460 lung 9.9%
inactive: NCI-H23 lung 26.9% | NCI-H226 lung 32.6% | HOP-92 NSCLC 28.1% | NCI-H522 lung 30.2% | A549/ATCC NSCLC 32.1% | 786-0 renal 42.2% | COLO 205 colon 43.9%

CNCCCNCCCCNCCCN1C(=O)c2ccc3c4c(ccc(c24)C1=O)C(=O)N(CCCNCc1ccccc1OC)C3=O
inactive: NCI-H23 lung 24.9% | NCI-H226 lung 35.7% | NCI-H322M lung 22.8% | NCI-H460 lung 13.5% | HOP-92 NSCLC 69% | NCI-H522 lung 31.3% | A549/ATCC NSCLC 21.6% | 786-0 renal 38.6% | COLO 205 colon 10.8%

CC(C)OC(=O)c1ccc2n1CCCc1cnc(Nc3ccccc3)nc1-2
inactive: NCI-H23 lung 67% | NCI-H226 lung 84.4% | NCI-H322M lung 116% | NCI-H460 lung 86.6% | HOP-92 NSCLC 75.6% | NCI-H522 lung 63.3% | A549/ATCC NSCLC 74.4% | 786-0 renal 83.3% | COLO 205 colon 86%

Cc1ccc([C@@H]2C[C@H](O)Cc3ccccc3N2)s1
inactive: NCI-H23 lung 90.7% | NCI-H226 lung 124% | NCI-H322M lung 110% | NCI-H460 lung 101% | HOP-92 NSCLC 78.8% | NCI-H522 lung 117% | A549/ATCC NSCLC 104% | 786-0 renal 114% | COLO 205 colon 98.8%

Cc1c(Cc2ccccc2)c(=O)oc2c(C)c(OCC(=O)n3nc(C#N)cc3N)ccc12
inactive: NCI-H23 lung 96.5% | NCI-H226 lung 96.2% | NCI-H322M lung 93.6% | NCI-H460 lung 106% | HOP-92 NSCLC 89.1% | NCI-H522 lung 79.4% | A549/ATCC NSCLC 106% | 786-0 renal 97% | COLO 205 colon 107%

C/C(=N\Nc1ccc(Cl)cn1)c1ccc2ccccc2n1
inactive: NCI-H23 lung 21% | NCI-H322M lung 16.4% | HOP-92 NSCLC 34.4% | NCI-H522 lung 11.9% | 786-0 renal 12.9%
active: NCI-H226 lung -5.19% | NCI-H460 lung 3.21% | A549/ATCC NSCLC 4.29% | COLO 205 colon 9.81%

Brc1ccc(-c2nc3ccccc3s2)cc1
inactive: NCI-H23 lung 92.4% | NCI-H226 lung 75.8% | NCI-H322M lung 92.7% | NCI-H460 lung 97.1% | HOP-92 NSCLC 97.7% | NCI-H522 lung 93.8% | A549/ATCC NSCLC 106% | 786-0 renal 106% | COLO 205 colon 106%

Nc1cc2c(cc1Br)[nH]c(=O)c1ccccc12
inactive: NCI-H23 lung 54.4% | NCI-H226 lung 54.8% | NCI-H322M lung 83.8% | NCI-H460 lung 38.4% | HOP-92 NSCLC 35% | NCI-H522 lung 43% | A549/ATCC NSCLC 29.3% | 786-0 renal 58.6% | COLO 205 colon 68.1%

CCOc1nc(-c2ccccc2)cc2c(O)c(C(=O)N/N=C/c3ccccc3O)[nH]c(=O)c12
inactive: NCI-H23 lung 62.7% | NCI-H226 lung 106% | NCI-H322M lung 107% | NCI-H460 lung 107% | HOP-92 NSCLC 82.8% | NCI-H522 lung 81.9% | A549/ATCC NSCLC 85.3% | 786-0 renal 103% | COLO 205 colon 105%

Cc1ccc(S(=O)(=O)NC(CCC(=O)Nc2ccccc2)C(=O)Nc2ccccc2)cc1 (stereo not given)
active: NCI-H23 lung -24.8% | NCI-H226 lung 6.72% | NCI-H322M lung -17% | NCI-H460 lung -4.49% | HOP-92 NSCLC -45.2% | NCI-H522 lung -71.8% | A549/ATCC NSCLC -19% | 786-0 renal -15.6% | COLO 205 colon -22.6%

COc1ccc(-c2cn3ccnc3c(-c3ccc4ncn(C5CCCCC5)c4c3)n2)cc1
active: NCI-H460 lung 8.91% | NCI-H522 lung -20.9% | COLO 205 colon -8.01%
inactive: NCI-H23 lung 37.9% | NCI-H226 lung 64.1% | NCI-H322M lung 68.5% | HOP-92 NSCLC 47.7% | A549/ATCC NSCLC 31.4% | 786-0 renal 16.8%

CC/C(=N\Nc1nc2ccccc2n1C)c1ccccn1
inactive: NCI-H322M lung 21% | HOP-92 NSCLC 29.2% | NCI-H522 lung 18.7% | COLO 205 colon 21.9%
active: NCI-H23 lung 7.14% | NCI-H226 lung -0.758% | NCI-H460 lung 1.28% | A549/ATCC NSCLC 2.95% | 786-0 renal 2.44%

CCCOC(=O)c1c(C)n(C)c2scc[n+]12
inactive: NCI-H23 lung 29% | NCI-H226 lung 87.2% | NCI-H322M lung 51.2% | NCI-H460 lung 110% | HOP-92 NSCLC 30.1% | NCI-H522 lung 79.2% | A549/ATCC NSCLC 62.9% | 786-0 renal 62.9% | COLO 205 colon 84.9%

C[C@H]1C[C@@H](n2cnc3c(N)nccc32)[C@H](O)[C@@H]1O
inactive: NCI-H23 lung 128% | NCI-H226 lung 105% | NCI-H322M lung 110% | NCI-H460 lung 80.8% | HOP-92 NSCLC 83.3% | NCI-H522 lung 151% | A549/ATCC NSCLC 98.6% | 786-0 renal 95.6% | COLO 205 colon 109%

O=C(Oc1ccccc1)c1ccccc1Cl
inactive: NCI-H23 lung 104% | NCI-H226 lung 106% | NCI-H322M lung 104% | NCI-H460 lung 103% | HOP-92 NSCLC 90.1% | NCI-H522 lung 121% | A549/ATCC NSCLC 99.9% | 786-0 renal 101% | COLO 205 colon 104%

COc1cc(CCNc2cnc3cc(N)cc(N)c3n2)cc(OC)c1
inactive: NCI-H23 lung 107% | NCI-H226 lung 99.4% | NCI-H322M lung 102% | NCI-H460 lung 120% | HOP-92 NSCLC 154% | NCI-H522 lung 98.2% | A549/ATCC NSCLC 112% | 786-0 renal 101% | COLO 205 colon 136%

CCC(CCCN1C(=O)c2ccccc2C1=O)Nc1cc(OC)cc2cccnc12 (stereo not given)
inactive: NCI-H23 lung 97.6% | NCI-H226 lung 107% | NCI-H322M lung 116% | NCI-H460 lung 112% | HOP-92 NSCLC 72.4% | NCI-H522 lung 103% | A549/ATCC NSCLC 106% | 786-0 renal 103% | COLO 205 colon 119%

C=CCN(C)C
inactive: NCI-H23 lung 102% | NCI-H226 lung 97.3% | NCI-H322M lung 114% | NCI-H460 lung 108% | HOP-92 NSCLC 110% | NCI-H522 lung 93.7% | A549/ATCC NSCLC 100% | 786-0 renal 106% | COLO 205 colon 121%

c1ccc(C(=NNc2nc3ccccc3o2)c2ccccn2)nc1
active: NCI-H226 lung -2.97% | NCI-H460 lung 3.05% | A549/ATCC NSCLC 6.29% | 786-0 renal 6.88%
inactive: NCI-H23 lung 10.8% | NCI-H322M lung 13.3% | HOP-92 NSCLC 34.4% | NCI-H522 lung 20.9% | COLO 205 colon 18%

COCC(=O)NNc1[nH]c(-c2ccc(OC)cc2)cc1C#N
inactive: NCI-H23 lung 100% | NCI-H226 lung 106% | NCI-H322M lung 33.4% | NCI-H460 lung 117% | HOP-92 NSCLC 95.4% | NCI-H522 lung 104% | A549/ATCC NSCLC 112% | 786-0 renal 95.3% | COLO 205 colon 115%

CCn1cc(C(=O)O)c(=O)c2cc(F)c(N3CCN(S(=O)(=O)c4ccc(Cl)cc4)CC3)cc21
active: NCI-H23 lung -7.07% | NCI-H460 lung 5.92% | HOP-92 NSCLC -4.17% | NCI-H522 lung 8.39%
inactive: NCI-H226 lung 60.1% | NCI-H322M lung 45.9% | A549/ATCC NSCLC 14.6% | 786-0 renal 23.7% | COLO 205 colon 12.1%

COC(=O)c1ccc2[nH]c(O)c(C(=Nc3ccc(N(C)C(=O)CN4CCN(C)CC4)cc3)c3ccc([N+](=O)[O-])cc3)c2c1
inactive: NCI-H23 lung 57.3% | NCI-H226 lung 55.8% | NCI-H322M lung 41.9% | NCI-H460 lung 48.5% | HOP-92 NSCLC 63.6% | NCI-H522 lung 34.3% | A549/ATCC NSCLC 72.8% | 786-0 renal 33.1% | COLO 205 colon 43.8%

O=C1/C(=C/c2ccc(Cl)cc2)CCC/C1=C\c1ccc(Cl)cc1
inactive: NCI-H23 lung 70.7% | NCI-H226 lung 104% | NCI-H322M lung 99.6% | NCI-H460 lung 97.7% | HOP-92 NSCLC 74.4% | NCI-H522 lung 83% | A549/ATCC NSCLC 65.7% | 786-0 renal 91.3% | COLO 205 colon 73.3%

CCCCCCCCCCCCCCCC[n+]1cccc(C#N)c1
inactive: NCI-H23 lung 76.8% | NCI-H226 lung 80.2% | NCI-H322M lung 82.8% | NCI-H460 lung 71.6% | HOP-92 NSCLC 48.7% | NCI-H522 lung 54.7% | A549/ATCC NSCLC 87.7% | 786-0 renal 70.3% | COLO 205 colon 31.9%

CCCCCCCCC1OC1CCCCCCCC(=O)O (stereo not given)
inactive: NCI-H23 lung 100% | NCI-H226 lung 92% | NCI-H322M lung 102% | NCI-H460 lung 99.1% | HOP-92 NSCLC 87.8% | NCI-H522 lung 97.7% | A549/ATCC NSCLC 91.9% | 786-0 renal 100% | COLO 205 colon 105%

Cc1nnc(-c2cc3c(ccc4ccccc43)oc2=O)c2cn(-c3ccc(Cl)cc3)nc12
inactive: NCI-H23 lung 86.9% | NCI-H226 lung 92% | NCI-H322M lung 98.8% | NCI-H460 lung 94.5% | HOP-92 NSCLC 85.9% | NCI-H522 lung 81.2% | A549/ATCC NSCLC 95.2% | 786-0 renal 97.5% | COLO 205 colon 111%

COc1cc(N2C(=O)C=CC2=O)ccc1N1C(=O)C=CC1=O
active: NCI-H522 lung -59.8%
inactive: NCI-H23 lung 105% | NCI-H226 lung 105% | NCI-H322M lung 116% | NCI-H460 lung 104% | HOP-92 NSCLC 93.1% | A549/ATCC NSCLC 103% | 786-0 renal 107% | COLO 205 colon 53%

O=C(O)c1occ(Cl)c1Cl
inactive: NCI-H23 lung 112% | NCI-H226 lung 114% | NCI-H322M lung 116% | NCI-H460 lung 118% | HOP-92 NSCLC 95.3% | NCI-H522 lung 116% | A549/ATCC NSCLC 97.8% | 786-0 renal 111% | COLO 205 colon 114%

CCNc1nnc(COc2ccc(CNC(=O)CCCC/C=C/C(C)C)cc2OC)o1
inactive: NCI-H23 lung 93.7% | NCI-H226 lung 101% | NCI-H322M lung 107% | NCI-H460 lung 103% | HOP-92 NSCLC 98.3% | NCI-H522 lung 83.7% | A549/ATCC NSCLC 97% | 786-0 renal 95.5% | COLO 205 colon 110%

O=C(/C=C/c1ccc(Br)cc1)c1ccccc1
inactive: NCI-H23 lung 97.9% | NCI-H226 lung 90.8% | NCI-H322M lung 106% | NCI-H460 lung 101% | HOP-92 NSCLC 96.2% | NCI-H522 lung 77.8% | A549/ATCC NSCLC 73% | 786-0 renal 85.1% | COLO 205 colon 109%
